Among all 69,000 compounds or so, about 8,600 (12%) showed an effect of 50% or more. The full list was thinned out, with strong results kept by preference.

The subject of this test is Plasmodium berghei. As to the kind of experiment: Screen against P. berghei liver stage (PbLuc), transformed with Luciferase, at 10uM. Format: functional, HepG2. The settings on record: tested at 10 uM.
As for `OCc1ccc(-c2c(-c3ccccc3)ncn2CCN2CCOCC2)o1`, the INHIBITION stood at 53.3%.
On to `Cc1ccc(-c2cc(N)c(=O)n(CC(=O)NCC3CCCCC3)n2)s1`, for which the INHIBITION was 39.2%.
With `COCc1cnc2n1CCN(Cc1cccnc1)C2C` (centres undefined) the figure was -0.182%.
On to `Cc1ccccc1OCCN1CCn2c(C)nnc2C1`, for which the INHIBITION turned out to be 27.6%.
In the case of `CCCS(=O)(=O)NCc1cccnc1Oc1ccc(C)nc1`, the INHIBITION was found to be 1.93%.
Take `CC(=O)N1N=C(c2ccco2)OC1C(=O)N(CC(C)C)CC(C)C` (centres undefined): the INHIBITION came to -33%.
Take `O=C(CCc1nc2cccnc2[nH]1)Nc1ccc2c(c1)NC(=O)CO2`: the INHIBITION is given as 14.8%.
For `O=C(C1CCCC1)N1C[C@@H](c2ccsc2)[C@@H]2CN(C3CCCC3)CC[C@@H]21`, the INHIBITION was 45.2%.
As for `Cc1cc(NCCSc2nccn2C)n2ncnc2n1`, the INHIBITION is on record as 18.2%.
`COCC(=O)N1CCC(Cc2nccnc2-c2c(C)n[nH]c2C)C1` (centres undefined): the INHIBITION came out at 17.4%.
On to `CN(Cc1ccc(F)cc1)C(=O)CN1CCCCC1Cn1cncn1` (centres undefined), for which the INHIBITION is given as 48.4%.
Regarding `CC(C)c1nn(C)c(N(C)C)c1CNCc1ccnc(N(C)C)c1`, the INHIBITION turned out to be -10.8%.
Consider `CCn1cc(-c2cc(-c3cc(CN(C)C)cs3)nc(N)c2C#N)c(C)n1`, for which the INHIBITION stood at 76.6%.
With `CCc1nc(C2CCCN2C(=O)c2ccc3c(c2)nnn3CC)no1` (centres undefined), the INHIBITION was 2.61%.
On to `Cc1n[nH]c(C)c1C1CCCN1C(=O)NC(C)(C)C` (centres undefined), for which the INHIBITION is 31.1%.
The result for `c1cnc(N2CCCC3(COCCN(c4nncs4)C3)C2)cn1` (centres undefined) reads 17.5%; that for `Cc1nn(C)c(C)c1C1COCCN1C(=O)CSC(C)(C)C` (centres undefined), 37.6%; that for `CCN(Cc1cn(C)nc1-c1ccc2c(c1)OCCO2)CC1CCCO1` (centres undefined), 28.5%.
With `Cc1nn(C)c(N(C)C)c1CNCc1ccc2c(c1)OCO2` the figure was 11.4%.
With `COc1ncccc1C(=O)NC1(c2cccc(F)c2)CCOCC1` the figure was 65.3%; with `CCCc1nc(N2CCC(C)CC2)c2c(n1)c(C)nn2CC`, 12.3%; with `CN(C)CC(=O)N1CCC2(CC1)CN(c1ccsc1)C(=O)CO2`, 47.2%.
On to `O=C1CN(C(=O)OCc2ccccc2)CC(O)CN1Cc1ccco1` (centres undefined), for which the INHIBITION was 34.3%.
Turning to `O=C1CSC(C(F)(F)F)c2c(O)nn(C3CCCC3)c2N1` (centres undefined), the INHIBITION is 13.1%.
Regarding `CN(CCN1CCN(c2ccccc2)CC1)C(=O)Nc1ccccn1`, the INHIBITION was 45.4%.
Regarding `CCC(CNC(=O)c1ccc(F)cc1F)N1CCc2ccccc2C1` (centres undefined), the INHIBITION worked out at 64.3%.
For `NCC1CCN(C2CCN(c3ccc(-c4ccco4)cc3)CC2)C1` (centres undefined), the INHIBITION amounted to 92.8%.
`COc1ccccc1CC1CCCN(C(=O)c2n[nH]c3c2CCC3)C1` (centres undefined): the INHIBITION is 19%.
For the compound `CCNC(=O)Cc1ccc(NC(=O)NC(CC)c2ccncc2)cc1` (centres undefined), the INHIBITION is on record as 4.15%.
In the case of `Cc1cccc(NC(=O)N2CCCn3cnc(CN(C)C(C)C)c3C2)c1`, the INHIBITION is given as -6.3%.
With `CCCC(O)CN1CCC(=O)N(CC2CC2)Cc2cc3c(cc21)OCO3` (centres undefined) the figure was 10.9%.
For the compound `Cc1cc(F)ccc1N1CCCC(NC2CCOCC2)C1=O` (centres undefined), the INHIBITION came to 21.3%.
Consider `CCCc1n[nH]c(C2CN(Cc3nnc(C4CC4)o3)CCO2)n1` (centres undefined), for which the INHIBITION is recorded as 52%.
In the case of `Cc1n[nH]c(C)c1Sc1ccccc1NC(=O)N1CCCC(C(N)=O)C1` (centres undefined), the INHIBITION is -24%.
On to `CCSCCNc1cc(C)nc2c(C)c(C)nn12`, for which the INHIBITION is reported as 39.9%.
Regarding `Cc1cc(CN(C)C2CCCN(Cc3noc(C4CC4)n3)C2)no1` (centres undefined), the INHIBITION came out at 53.8%.
With `COCC1CC2(CCN(c3ccc(C)nn3)CC2)CN1C(C)C` (centres undefined) the figure was 16.8%; with `O=C(Cc1ccc(O)cc1)N1CCCC(O)(CN2CCOCC2)CC1` (centres undefined), 30.4%; with `O=c1[nH]cnc2[nH]c(N3CCOCC3)nc12`, 31.8%.
Regarding `CC(NC(=O)NCCCc1n[nH]c(N)c1C#N)c1ccc(F)cc1` (centres undefined), the INHIBITION was -25.8%.
As for `CC1c2ncc(Cn3cccn3)n2CCN1S(C)(=O)=O` (centres undefined), the INHIBITION is on record as 43%.
For `CCC1=N[C@@]2(CC[C@@H]3CN(Cc4ccc(Cl)cc4)C[C@@H]32)C(=O)N1`, the INHIBITION turned out to be 35.3%.
The result for `CN(CCOc1cccc(CN)c1)C1CCOCC1` reads 0%; that for `CN(C)CCN1C[C@@H]2CN(S(=O)(=O)c3ccccc3)C[C@@H]2C1=O`, 53.9%; that for `COc1ccccc1NC(=O)N(CCO)Cc1ccsc1`, 77.6%.
`CC1CCC(n2cc3nc(N)[nH]cc-3c2=O)CC1` (centres undefined): the INHIBITION was determined as -8.9%.
For `CCC(Nc1nc(C(F)(F)F)nc2ccccc12)C(=O)O` (centres undefined), the INHIBITION is recorded as -21.3%.
On to `NC(=O)C1CCN(C(=O)c2ccn(-c3cccc(F)c3)n2)C1` (centres undefined), for which the INHIBITION is given as 23.5%.
As for `CCC(CNC(=O)Cc1cc(C)on1)Oc1cccc(F)c1` (centres undefined), the INHIBITION is reported as 54.5%.
Regarding `CCN1C(=O)CCC12CCCN(Cc1nccs1)C2` (centres undefined), the INHIBITION turned out to be 46.2%.
Take `CCC(C)c1ccc(NC(=O)C2CCN(C(=O)N(C)C)CC2)cc1` (centres undefined): the INHIBITION is 76.9%.
Turning to `NCC1(c2cccc(Br)c2)CCOCC1`, the INHIBITION is reported as -51.5%.
Consider `COCCNC(=O)N1CCN(c2cc(F)ccc2F)CC1`, for which the INHIBITION was 8.7%.
Turning to `Cc1ccc(C(=O)Nc2cc(C(N)=O)ccc2N2CCCCC2)cc1F`, the INHIBITION was determined as 69.3%.

(Values after ChEMBL document CHEMBL4513216, “Probing the Open Global Health Chemical Diversity Library for Multistage-Active Starting Points for Next-Generation Antimalarials” (ACS Infect Dis, 2020).)
